# From PubChem BioAssay
# “And” between values parts separate entries of the source, which are not always exact repeats. Equal entries are not always repeated. Inconclusive results are not listed. For some of these results: Potency and affinity values are given separately. Some compounds were tested as several samples or in several runs, with calls that do not always agree. The source made the active and inactive calls.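 Rule for the calls, unless noted: active = compounds whose cell count with miR-34 switched on is under 0.7 times the count with it off; inactive = the rest.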
# Assays:
# [1] = viability loss with induced miR-34 in A549 – imaging, A549 dox-inducible miR-34, nuclei and caspase counts, primary screen (AID 1347080); conditions: A549 miR-34 inducible, Hoechst nuclei count, 48 h
# [2] = galactose survival enhancers in mitochondrial complex I cybrids – cell-based, galactose medium, ATP luminescence, primary screen (AID 1645843;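 active = z-score of at least 1.8 in each of two replicates, scored against plate mean and spread of sample wells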;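 note: positive z means more ATP and so rescue of galactose-driven cybrid death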); conditions: complex I mutant cybrid cells, 72 h, stronger effect = higher value
# [3] = P. berghei load reduction in hepatocytes – cell-based, HepG2, luciferase luminescence, HepG2 viability, primary screen (AID 624349; in the data active = parasite load remaining mostly below about 12%, no sharp cut-off; inactive = mostly above about 10%;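 note: 100% = mean of DMSO negative control wells on the same plate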); conditions: P. berghei liver stage in HepG2, luciferase luminescence, concentration not given here; parasite load remaining: stronger effect = lower value; viability: measured here: HepG2 viability without parasites
# [4] = MELAS cybrid and Rieske KO viability enhancers – cell-based, MELAS cybrids, Rieske KO mouse fibroblasts, CellTiter-Glo, primary screen (AID 1508586;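 active = mean z-score across replicates of 1.96 or higher in either the MELAS or the Rieske mutant cell line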;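 note: z relative to plate mean and SD of compound and empty wells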); conditions: low glucose
# [5] = molecular target: ATP-dependent translocase ABCB1 (Homo sapiens) (UniProt P08183); assay: P-glycoprotein substrate transport blockade – cell-based (AID 377; in the data active = fluorescence slope change above about 50%); conditions: MDR1-expressing cells, fluorescent substrate accumulation slope; stronger effect = higher value; concentration not given here
# ATP-dependent translocase ABCB1 (Homo sapiens), sequence (P08183 whole entry, looked up): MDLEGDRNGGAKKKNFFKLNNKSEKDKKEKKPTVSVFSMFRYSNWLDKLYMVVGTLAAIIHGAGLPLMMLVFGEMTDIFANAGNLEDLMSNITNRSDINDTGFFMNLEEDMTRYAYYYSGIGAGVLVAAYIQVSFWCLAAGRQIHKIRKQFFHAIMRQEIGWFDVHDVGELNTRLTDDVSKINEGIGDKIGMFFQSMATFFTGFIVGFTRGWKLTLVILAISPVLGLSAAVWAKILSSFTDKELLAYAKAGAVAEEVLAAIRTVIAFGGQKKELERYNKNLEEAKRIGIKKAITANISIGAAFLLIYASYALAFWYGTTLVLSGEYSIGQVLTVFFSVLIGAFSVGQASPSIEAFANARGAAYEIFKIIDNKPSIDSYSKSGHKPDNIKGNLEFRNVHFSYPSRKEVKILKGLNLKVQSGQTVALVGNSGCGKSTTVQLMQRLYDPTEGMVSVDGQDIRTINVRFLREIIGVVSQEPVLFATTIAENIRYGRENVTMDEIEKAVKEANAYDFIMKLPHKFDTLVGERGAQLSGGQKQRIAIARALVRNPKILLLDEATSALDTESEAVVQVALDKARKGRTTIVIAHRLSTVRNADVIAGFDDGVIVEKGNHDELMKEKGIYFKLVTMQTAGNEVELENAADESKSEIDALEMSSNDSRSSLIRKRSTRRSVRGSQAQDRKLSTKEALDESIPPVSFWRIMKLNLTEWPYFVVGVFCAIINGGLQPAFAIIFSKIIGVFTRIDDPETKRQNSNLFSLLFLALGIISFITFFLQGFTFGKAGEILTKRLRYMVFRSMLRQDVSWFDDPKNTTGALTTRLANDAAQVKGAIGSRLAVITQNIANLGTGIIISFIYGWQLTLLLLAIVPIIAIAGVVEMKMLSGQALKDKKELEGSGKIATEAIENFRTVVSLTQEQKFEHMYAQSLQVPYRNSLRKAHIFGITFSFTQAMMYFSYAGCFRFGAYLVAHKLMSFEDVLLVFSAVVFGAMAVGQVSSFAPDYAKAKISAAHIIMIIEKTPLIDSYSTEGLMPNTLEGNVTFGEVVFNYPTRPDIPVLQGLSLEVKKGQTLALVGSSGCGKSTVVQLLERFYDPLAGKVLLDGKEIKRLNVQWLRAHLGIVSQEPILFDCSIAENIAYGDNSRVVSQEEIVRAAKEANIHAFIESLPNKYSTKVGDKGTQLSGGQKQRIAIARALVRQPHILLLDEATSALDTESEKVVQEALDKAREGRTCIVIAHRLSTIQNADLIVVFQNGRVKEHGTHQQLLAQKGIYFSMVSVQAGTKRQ
# [6] = compounds altering viability of human ES cells (AID 493140; call rule not given here;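 note: cells exposed to compounds for four days before counting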); conditions: human embryonic stem cell survival screen; stronger effect = higher value
# [7] = molecular target: NAD(+) hydrolase SARM1 (Homo sapiens) (UniProt Q6SZW1); assay: blocking NAD cleavage by SARM1 SAM-TIR – cell lysate, NAD-Glo luminescence (AID 1508614;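 active = compound whose remaining NAD level is above about 45 nM, limit read from the data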;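 note: higher remaining NAD means stronger inhibition of SARM1 NADase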); conditions: SAM-TIR HEK293T lysate NADase, at 1 µM, stronger effect = higher value
# NAD(+) hydrolase SARM1 (Homo sapiens), sequence (Q6SZW1 whole entry, looked up): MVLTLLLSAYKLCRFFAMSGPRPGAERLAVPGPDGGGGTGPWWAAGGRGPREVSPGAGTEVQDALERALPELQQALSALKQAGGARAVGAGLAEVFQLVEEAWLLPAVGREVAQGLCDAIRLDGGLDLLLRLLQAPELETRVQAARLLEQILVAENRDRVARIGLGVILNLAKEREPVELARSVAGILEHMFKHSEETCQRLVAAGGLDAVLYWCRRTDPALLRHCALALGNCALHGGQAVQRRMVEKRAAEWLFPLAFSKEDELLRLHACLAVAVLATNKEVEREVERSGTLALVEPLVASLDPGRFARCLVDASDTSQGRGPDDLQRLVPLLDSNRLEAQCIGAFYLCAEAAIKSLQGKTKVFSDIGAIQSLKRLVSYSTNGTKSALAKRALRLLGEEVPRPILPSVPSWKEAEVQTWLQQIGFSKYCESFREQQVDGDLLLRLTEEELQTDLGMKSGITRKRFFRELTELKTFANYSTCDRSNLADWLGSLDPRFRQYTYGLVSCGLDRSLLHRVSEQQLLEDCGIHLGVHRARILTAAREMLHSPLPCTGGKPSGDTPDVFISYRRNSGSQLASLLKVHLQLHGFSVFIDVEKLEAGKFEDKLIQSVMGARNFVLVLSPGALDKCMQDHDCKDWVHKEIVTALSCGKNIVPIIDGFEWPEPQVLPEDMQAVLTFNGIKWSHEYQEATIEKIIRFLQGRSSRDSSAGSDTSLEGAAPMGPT
# [8] = blockers of polyQ-driven CASP3 activation – cell-based (AID 1583); conditions: polyglutamine-induced caspase-3 activation, cell assay; stronger effect = higher value;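 tested at 10 µM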
# [9] = yeast 75Q aggregation reduction – 75Q-TubU reporter (AID 1593); conditions: Yeast 75Q polyglutamine aggregation reporter
# [10] = restoration of touch response, mutant HTT neurons – whole organism, C. elegans mechanosensory neurons, N-terminal huntingtin (AID 1599); conditions: C. elegans polyQ-huntingtin mechanosensory neurons, stronger effect = higher value
# [11] = blockers of cytochrome c efflux from mitochondria – biochemical, purified mitochondria (AID 1603); conditions: stronger effect = lower value;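 note: mouse liver mitochondria challenged with calcium chloride; signal normalized to the plate average as 100%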
# [12] = polyglutamine aggregate formation blockers (AID 1604); conditions: polyglutamine-induced protein aggregation inhibition assay; stronger effect = higher value; tested at 2.5 µM
# [13] = glutamate transport activators, MN-1 cells, MN-1 cell line (AID 1612); conditions: MN-1 motor neuron cells, stronger effect = higher value;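 note: tested at 1 µM final; 0% = mean of DMSO vehicle wells on each plate; positive means more glutamate uptake than control and negative means less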
# [14] = GFP-Q80 aggregate reduction, neuronal-like cells, cell-based, NGF-treated PC12, GFPQ80 (AID 1614); conditions: PC12 NGF-treated GFP-polyQ80 inclusion reduction;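 note: lower means fewer inclusions and 0 means no inclusions at all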
# [15] = 75Q-TubH aggregate inhibition, S. cerevisiae, yeast (AID 1616); conditions: S. cerevisiae 75Q-TubH polyglutamine aggregation suppression; stronger effect = higher value
# [16] = stronger effect = lower value, cell number ratio, induced over uninduced
# [17] = measured here: relative caspase fold change +Dox/-Dox
# [18] = measured here: total cells with miR-34 induction, stronger effect = lower value
# [19] = measured here: total cells without miR-34 induction
# [20] = MELAS cybrid survival, CellTiter-Glo 48 h, stronger effect = higher value
# [21] = Rieske KO mouse fibroblast survival, CellTiter-Glo 72 h
compound,measurement,setting,value
CCC1C=CC=CCC(C)C(O)C(C)C(=O)C(C)C(O)C(C)C(=O)C(C)C(O)C(C)C=CC(=O)OC2C(C)C(CC1)O[C@@]1(CCC(C)C(CC(C)O)O1)C2C (stereo partly specified),fold change,[1]; [16],1.03 (inactive)
same,fold change,[1]; [17],1.64
same,cell count,[1]; [18],7130
same,cell count,[1]; [19],6920
same,z-score,[2],-0.03 (inactive)
CC(C)(O)C1C2OC(=O)C1[C@]1(O)CC3O[C@]34C(=O)OC2[C@]14C (stereo partly specified) (tested in a mixture with another compound),fold change,[1]; stronger effect = lower value,0.954 (inactive)
same,fold change,[1]; [17],1.55
same,cell count,[1]; [18],9380
same,cell count,[1]; [19],9830
same,z-score,[2],0.86 (inactive)
CN1[C@@H]2CC[C@H]1CC(OC1c3ccccc3CCc3ccccc31)C2 (stereo partly specified),parasite load remaining,[3],67% (inactive)
same,viability,[3],69.7%
same,fold change,[1]; [16],0.913 (inactive)
same,fold change,[1]; [17],0.451
same,cell count,[1]; [18],8290
same,cell count,[1]; [19],9070
same,z-score,[4]; [20],-1.44 (inactive)
same,z-score,[4]; [21],0.907
C[C@]12CC[C@H](O)C[C@H]1CC[C@@H]1[C@@H]2CC[C@]2(C)[C@@H](C3=CC(=O)OC3)CC[C@]12O,fluorescence slope change,[5],80.1% (active)
same,survival,[6],11.7 (inactive)
same,parasite load remaining,[3],-9.15% (inactive) and 10.4% (inactive)
same,viability,[3],40.6% and 30.9%
same,fold change,[1]; stronger effect = lower value,0.981 (inactive)
same,fold change,[1]; [17],1.54
same,cell count,[1]; [18],557
same,cell count,[1]; [19],568
same,z-score,[4]; [20],-0.147 (inactive)
same,z-score,[4]; [21],0.0544
CCC(=O)OC(Cc1ccccc1)(c1ccccc1)C(C)CN(C)C (stereo unspecified),survival,[6],8.25 (inactive)
same,parasite load remaining,[3],85.5% (inactive)
same,viability,[3],74.7%
same,fold change,[1]; stronger effect = lower value,0.896 (inactive)
same,fold change,[1]; [17],0.845
same,cell count,[1]; [18],9110
same,cell count,[1]; [19],10200
same,z-score,[4]; [20],0.276 (inactive)
same,z-score,[4]; [21],-0.451
C=C(C)[C@@H]1C2C(=O)O[C@H]1[C@H]1OC(=O)[C@@]34OC3C[C@]2(O)[C@@]14C (stereo partly specified),parasite load remaining,[3],103% (inactive)
same,viability,[3],99.2%
same,fold change,[1]; [16],0.887 (inactive)
same,fold change,[1]; [17],0.911
same,cell count,[1]; [18],8720
same,cell count,[1]; [19],9830
same,z-score,[4]; [20],0.399 (inactive)
same,z-score,[4]; [21],0.218
CN1CC[C@@]23CCCCC2C1Cc1ccc(O)cc13 (stereo partly specified),fold change,[1]; stronger effect = lower value,0.886 (inactive)
same,fold change,[1]; [17],1.9
same,cell count,[1]; [18],9070
same,cell count,[1]; [19],10200
same,z-score,[2],0.545 (inactive)
CCCCCC[C@H]1C(=O)O[C@H](C)C(NC(=O)c2cccc(NC=O)c2O)C(=O)O[C@@H](C)[C@@H]1OC(=O)CC(C)C (stereo partly specified),survival,[6],38.8 (inactive)
same,parasite load remaining,[3],0.52% (inactive) and 0.28% (active)
same,viability,[3],30.3% and 71%
same,fold change,[1]; stronger effect = lower value,1.21 (inactive)
same,fold change,[1]; [17],0.771
same,cell count,[1]; [18],3300
same,cell count,[1]; [19],2720
same,z-score,[4]; [20],0.402 (inactive)
same,z-score,[4]; [21],0.0989
C#CC(C)(O)CC (stereo unspecified),fold change,[1]; stronger effect = lower value,0.85 (inactive)
same,fold change,[1]; [17],1.03
same,cell count,[1]; [18],8040
same,cell count,[1]; [19],9450
same,remaining NAD,[7],10 nM (inactive)
C[C@]12CCC(=O)CC1CCC1C2CC[C@@]2(C)C1CC[C@]2(C)O (stereo partly specified),fold change,[1]; stronger effect = lower value,0.938 (inactive)
same,fold change,[1]; [17],1.8
same,cell count,[1]; [18],9370
same,cell count,[1]; [19],9990
same,z-score,[2],-0.195 (inactive)
CN1C[C@H](CO)C=C2c3cccc4[nH]cc(c34)C[C@H]21,fluorescence slope change,[5],116% (active)
same,inhibition,[8],16.6%
same,score,[9],1.69
same,rescue above control,[10],7.23
same,cytochrome c release ratio,[11],1.6
same,inhibition of aggregation,[12],44.9%
same,glutamate uptake change,[13],-16.1%
same,inclusion score,[14],2
same,aggregation suppression score,[15],1.67
same,survival,[6],7.67 (inactive)
same,parasite load remaining,[3],67.2% (inactive) and 71.4% (inactive)
same,viability,[3],100% and 77.2%
same,fold change,[1]; stronger effect = lower value,0.809 (inactive)
same,fold change,[1]; [17],1.6
same,cell count,[1]; [18],8450
same,cell count,[1]; [19],10400
C[C@]12CCC(=O)C=C1CCC1C2CC[C@@]2(C)C1CC[C@]2(C)O (stereo partly specified),fold change,[1]; stronger effect = lower value,1.16 (inactive)
same,fold change,[1]; [17],0.795
same,cell count,[1]; [18],2670
same,cell count,[1]; [19],2300
same,z-score,[2],-1.03 (inactive)
C[C@]12CCC(=O)C=C1CC[C@@H]1[C@@H]2C(=O)C[C@]2(C)C(=O)CC[C@@H]12,survival,[6],4.17 (inactive)
same,parasite load remaining,[3],81.1% (inactive)
same,viability,[3],96.5%
same,fold change,[1]; stronger effect = lower value,0.907 (inactive)
same,fold change,[1]; [17],0.858
same,cell count,[1]; [18],9500
same,cell count,[1]; [19],10500
same,z-score,[4]; [20],0.15 (inactive)
same,z-score,[4]; [21],-0.446
C[C@]12CC[C@H](O)C[C@H]1CC[C@@H]1[C@@H]2C[C@@H](O)[C@]2(C)[C@@H](C3=CC(=O)OC3)CC[C@]12O,survival,[6],8.33 (inactive)
same,parasite load remaining,[3],0.32% (inactive)
same,viability,[3],57%
same,fold change,[1]; stronger effect = lower value,0.713 (inactive)
same,fold change,[1]; [17],1.4
same,cell count,[1]; [18],550
same,cell count,[1]; [19],772
same,z-score,[4]; [20],2.02 (active)
same,z-score,[4]; [21],-0.935
CN1[C@@H]2CC[C@H]1CC(OC(=O)C1C=Nc3ccccc31)C2 (stereo partly specified),parasite load remaining,[3],130% (inactive)
same,viability,[3],98.7%
same,fold change,[1]; [16],0.853 (inactive) and 0.904 (inactive)
same,fold change,[1]; [17],1.46 and 2.72
same,cell count,[1]; [18],8760 and 8980
same,cell count,[1]; [19],10300 and 9930
same,z-score,[4]; [20],2.22 (active) and 0.522 (inactive)
same,z-score,[4]; [21],-0.387 and 0.113
C[N+]1([O-])[C@@H]2CC(OC(=O)[C@H](CO)c3ccccc3)C[C@H]1[C@@H]1O[C@@H]12 (stereo partly specified),fluorescence slope change,[5],76.2% (active)
same,survival,[6],10.4 (inactive)
same,parasite load remaining,[3],3.97% (inactive) and 96.4% (inactive)
same,viability,[3],30.6% and 90.4%
same,fold change,[1]; [16],0.882 (inactive)
same,fold change,[1]; [17],1.03
same,cell count,[1]; [18],8380
same,cell count,[1]; [19],9510
same,z-score,[4]; [20],-1.22 (inactive)
same,z-score,[4]; [21],-0.531
O=C1OCCN1N=Cc1ccc([N+](=O)[O-])o1,fluorescence slope change,[5],82.1% (active)
same,survival,[6],4.33 (inactive)
same,parasite load remaining,[3],34.2% (inactive)
same,viability,[3],103%
same,fold change,[1]; [16],0.869 (inactive)
same,fold change,[1]; [17],1.27
same,cell count,[1]; [18],7950
same,cell count,[1]; [19],9150
same,z-score,[4]; [20],-1.23 (inactive)
same,z-score,[4]; [21],-1.17
